Only some compounds are listed: those with a hit (about 0.97% of all), similar ones and a draw of the others.
A1 inh: inhibitors of the anti-apoptotic protein A1, read as caspase activation. caspase activation, % (test concentration not listed). MEF A1-2A-BIM cells, Caspase-Glo 3/7 luminescence, 3 h; percent of clofoctol response, vehicle zero. 0.066% of 330,000 active;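 active = over half of replicate activation scores above 10%, or exactly half above 10 with the replicate mean above 10; inconclusive = replicate mean below 10 yet half the replicates above 10; inactive = over half of replicates below 10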
NTR1 agonist: activates human neurotensin receptor 1; activation, % at 20 µM; NTR1-U2OS beta-arrestin-GFP spot imaging, agonist mode; 0.17% of 330,000 active;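 active = activation at or above 40% of the spot to cytoplasm intensity ratio, with at least 20 cells analyzed; inconclusive = wells under 20 cells, flagged as cytotoxic or low count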;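 also: 0% = DMSO without peptide and 100% = 100 nM NTR1 peptide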
Target sequence (P30989 whole entry, looked up): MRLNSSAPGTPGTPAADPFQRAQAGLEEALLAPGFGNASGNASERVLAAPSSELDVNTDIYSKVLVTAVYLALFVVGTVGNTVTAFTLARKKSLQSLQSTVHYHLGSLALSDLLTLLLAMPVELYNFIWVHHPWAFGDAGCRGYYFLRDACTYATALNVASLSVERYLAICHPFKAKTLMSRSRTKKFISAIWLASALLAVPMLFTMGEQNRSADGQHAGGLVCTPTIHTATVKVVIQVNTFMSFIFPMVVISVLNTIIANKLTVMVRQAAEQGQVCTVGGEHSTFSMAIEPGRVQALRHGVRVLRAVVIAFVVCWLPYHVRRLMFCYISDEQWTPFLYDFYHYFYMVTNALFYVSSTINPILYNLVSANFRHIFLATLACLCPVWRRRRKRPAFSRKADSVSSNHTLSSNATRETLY
NOD2-RIPK2 inh: inhibitors of human NOD2-RIPK2 interaction; inhibition, % at 4.98 µM; CHO BLA complementation NOD2-RIPK2, CCF4 ratio; 0.38% of 360,000 active; in the data active = inhibition above about 21%;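 also: 0% = vehicle only and 100% = reference blocker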
TLR4 MyD88 comp: blocks binding of human TLR4 to MyD88; O00206+Q99836; HeLa CL3-4 TLR4/MyD88 BLA complementation, FRET ratio; inhibition, % at 8.4 µM; 0.18% of 200,000 active; AID 861; in the data active = inhibition above about 25%;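 also: 0% = vehicle and 100% = reference inhibitor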
Beta2AR agonist: activates human beta-2 adrenergic receptor causing internalization. P07550. Am2.2-beta2AR cells, FAP receptor internalization, flow cytometry. response, % (concentration not given with the values). 0.43% of 340,000 active. AID 504454;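 active = response above a set limit, near 3 SD of response in nonfluorescent compounds, cut at about 42% in these data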
TLR9-MyD88 block: inhibitors of human TLR9-MyD88 binding; Q9NR96+Q99836; CHO BLA complementation TLR9-MyD88, CCF4 FRET ratio; inhibition, % at 4.98 µM; 0.21% of 340,000 active;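 active = inhibition above the mean over all tested compounds plus 3 SD, cut at about 21% in these data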;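 also: 0% = DMSO only wells and 100% = clavulanate BLA inhibitor control wells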
TLR4 MyD88 cnf: TLR4-MyD88 interaction inhibition confirmed | shares compounds with TLR4 MyD88 comp | 50% of 350 active | HeLa CL3-4 BLA complementation, CCF4 FRET ratio | inhibition, % at 8.4 µM | AID 941;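 active = mean inhibition across three repeat runs above about 25% carried over from the earlier screen, limit read from the data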;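 also: plate controls were DMSO only for no effect and clavulanic acid blocking BLA at full dose for full effect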
BLA inhibitor ct: inhibits beta-lactamase activity, counter-screen to TLR4-MyD88 binding inhibitors; shares compounds with TLR4 MyD88 comp; HeLa BLA reporter, CCF4 FRET ratio; inhibition, % at 8.4 µM; 63% of 350 active; AID 1237;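 active = mean inhibition over three repeats above about 26% taken from the earlier screen, limit read from the data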;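 also: HeLa cells stably expressing beta-lactamase reporter as counterscreen for TLR4-MyD88 inhibitors; 0% = DMSO and 100% = clavulanic acid full inhibition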
NTR1 ag confirm: NTR1 (human) agonism, confirmed. shares compounds with NTR1 agonist. NTR1-U2OS beta-arrestin-GFP translocation imaging. activation, % at 20 µM. 38% of 480 active. AID 504550;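 active = mean activation at 20 µM of at least 40%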;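 also: 0% = DMSO without peptide and 100% = 100 nM NTR1 peptide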
TLR9-MyD88 conf: confirmation of human TLR9-MyD88 binding inhibitors | shares compounds with TLR9-MyD88 block | CHO TLR9/MyD88 BLA complementation, CCF4 FRET ratio | inhibition, % at 4.98 µM | 51% of 680 active;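 active = mean inhibition across three repeats above about 21% taken from the earlier screen, limit read from the data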;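 also: blue over green emission ratio reports constitutive TLR9 MyD88 association via BLA complementation; 0% = DMSO vehicle wells and 100% = clavulanate BLA inhibitor wells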
BLA nonselective: counter-screen for TLR9-MyD88 inhibitors: non-selective beta-lactamase inhibitors; shares compounds with TLR9-MyD88 block; CHO-BLA cells, CCF4 FRET ratio, BLA reporter; inhibition, % at 4.98 µM; 7% of 680 active; AID 540251;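 active = mean inhibition above a 50% cutoff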;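 also: counterscreen of TLR9-MyD88 hits on CMV-driven BLA in CHO-K1 cells; 0% = DMSO alone and 100% = clavulanate blocking BLA; higher means less blue over green ratio so more BLA blockade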
TLR9 CHO tox: CHO cell toxicity counter-screen for TLR9-MyD88 inhibitors; AID 588336; 39% of 680 active; shares compounds with TLR9-MyD88 block; inhibition, % at 4.98 µM; TLR9-MyD88 CHO cells cytotoxicity, luminescence; in the data active = inhibition above about 11%
Numbers without * were called inactive; i = inactive; ? = inconclusive; · = no result given.

SMILES	A1 inh	NTR1 agonist	NOD2-RIPK2 inh	TLR4 MyD88 comp	Beta2AR agonist	TLR9-MyD88 block	TLR4 MyD88 cnf	BLA inhibitor ct	TLR9-MyD88 conf	BLA nonselective	TLR9 CHO tox	others
COCc1ccc(CN2CCCC(C(=O)Nc3ccccc3-c3ccc(OC)cc3)C2)o1 (stereo not given)	-1	6	-10	·	4	-3	·	·	·	·	·
CCOC(=O)/C(=C\c1cccnc1)C(=O)c1cc(C(C)=O)c(Nc2ccccc2)s1	22*	1	89*	49*	104*	41*	53*	41*	49*	32	98*
Cc1ccc(-c2nc3ncccc3o2)cc1NC(=O)c1cccs1	1	0	-9	-13	-23	0	·	·	·	·	·
CCN(CC)c1ccc2cc(NC(=O)CCC(=O)O)c(=O)oc2c1	0	1	79*	58*	-1	68*	61*	83*	50*	57*	1
CCN(CC)c1ccc2cc(C(C)=O)c(=O)oc2c1	-1	-2	9	-5	-4	-5	·	·	·	·	·
O=C(c1ccccc1)c1c[nH]c(C(=O)NNc2cccc(Cl)n2)c1	0	1	-8	18	6	4	·	·	·	·	·
Cn1c(=O)c(NC2CCCCC2)c2c3c(cccc31)C(=O)c1ccccc1-2	·	-2	0	48*	i	22*	22	49*	20	24	7
CC1=NOC(=O)/C1=C\c1ccc(-c2ccc(Cl)cc2Cl)o1	·	80*	-8	28*	99*	-11	11	-13	·	·	·	NTR1 ag confirm=39
COc1ccc(C(=O)c2sc3nc(-c4ccccc4)ccc3c2N)cc1OC	0	-2	15	36*	-81	33*	38*	57*	43*	38	9
O=C(NCCn1cc(SCC(=O)N2CCOCC2)c2ccccc21)c1ccccc1	-1	-2	-6	-13	5	2	·	·	·	·	·
CSCCNC(=O)c1ccc(OC2CCN(S(=O)(=O)N(C)C)CC2)cc1	1	3	-8	·	5	-9	·	·	·	·	·
O=[N+]([O-])c1cc(/C=N/N2CCOCC2)cs1	-1	1	0	·	-3	-2	·	·	·	·	·
COc1cccc(/C=N/Nc2nc(-c3cccnc3)nc3ccccc23)c1	-5	12	-4	·	9	3	·	·	·	·	·
Nc1ccc2c(c1)C/C(=C/c1ccco1)C2=O	-1	-1	13	32*	-1	24*	26*	55*	23*	30	7
Cn1c(SCc2cccc(Br)c2)nnc1-c1ccccn1	0	1	1	·	-22	-8	·	·	·	·	·
COc1ccc(C2C=C(c3ccccc3)Nc3nnnn32)cc1 (stereo not given)	0	1	-2	1	-16	24*	·	·	4	1	-1
Cc1cc(NC(=O)CSc2nnc(-c3cccnc3)n2C2CCCCC2C)no1 (stereo not given)	2	-1	-8	3	4	-10	·	·	·	·	·
Cc1ccc(NC(=O)/C(C#N)=C/c2cn(CC(=O)NCc3ccco3)c3ccccc23)cc1C	?	18	-18	60*	-7	36*	54*	80*	7	14	28*
CCCCN(C)CC(O)Cn1cc(/C=C/C(=O)c2cccs2)c2ccccc21 (stereo not given)	-1	·	44*	39*	-36	46*	39*	68*	30*	28	5
N#CC1=C(N)OC2=C(CC/C2=C\c2ccccc2Cl)C1c1ccccc1Cl (stereo not given)	0	6	11	2	-14	32*	·	·	7	7	2
O=C(OCc1ccccc1C(F)(F)F)c1ccc(Br)c(S(=O)(=O)N2CCOCC2)c1	·	·	4	·	7	-4	·	·	·	·	·
CCN(CC)c1ccc(/C=C(/C#N)c2nc3ccc(C)cc3[nH]2)c(OC(C)C)c1	1	-1	34*	35*	-374	23*	13	36*	21*	21	5
Cc1cccc(NC2=Nc3ccccc3N3C2=Nc2c(c(C)nn2-c2ccccc2)C3c2ccc(O)c(O)c2)c1 (stereo not given)	-2	3	14	62*	-2	30*	52*	85*	47*	55*	-5
CN(CC(=O)N1CCN(c2ccccn2)CC1)S(=O)(=O)c1ccc2ccccc2c1	0	-1	-28	6	-2	0	·	·	·	·	·
O=C1Nc2cc(C(=O)NCCCN3CCCC3)ccc2S/C1=C\c1ccccc1	-2	12	-8	·	3	-12	·	·	·	·	·
SMILES	A1 inh	NTR1 agonist	NOD2-RIPK2 inh	TLR4 MyD88 comp	Beta2AR agonist	TLR9-MyD88 block	TLR4 MyD88 cnf	BLA inhibitor ct	TLR9-MyD88 conf	BLA nonselective	TLR9 CHO tox	others
OC[C@H]1O[C@@H](Oc2ccc3cc(Br)ccc3c2)[C@H](O)[C@@H](O)[C@H]1O	1	0	0	·	-2	-7	·	·	·	·	·
S=c1sc2c(Cl)ncnc2n1-c1ccccc1	·	·	54*	52*	103*	29*	47*	26*	26*	15	25*
O=C(NC(Cc1ccccc1)C(=O)Oc1ccc2c(C(F)(F)F)cc(=O)oc2c1)OCc1ccccc1 (stereo not given)	-1	·	71*	39*	0	59*	32*	67*	34*	44	2
COc1cc2c3nnc(-c4ccccc4)c-3cn(Cc3ccccc3F)c2cc1OC	1	115*	·	33*	·	·	4	31*	·	·	·	NTR1 ag confirm=90*
CCOc1cc(CNCc2ccccn2)cc(Cl)c1OC	2	0	-12	-1	-3	-12	·	·	·	·	·
CC(=C\c1ccccc1)/C=C1/SC(=S)N(CCC(=O)O)C1=O	-2	-1	-2	·	-4	6	·	·	·	·	·
O=C1CC(Sc2nnc(-c3ccccc3)o2)C(=O)N1c1ccccc1 (stereo not given)	0	1	4	-21	2	-5	·	·	·	·	·
Fc1ccc(C2=CC(c3ccc(Br)o3)n3ncnc3N2)cc1 (stereo not given)	1	·	22*	28*	-14	25*	7	26*	15	19	3

High-throughput results: PubChem, several laboratories
